Measurements as given in PubChem BioAssay AID1159580 (chemical genetic matrix, 2015).
Values joined by “and” are separate entries in the source; they are usually repeats but may differ in a detail not shown here. Equal values may be shown once. Hit rate of the full screen: of about 5,500 compounds, about 2,000 (36%) were called active. Another 18% or so got no clear call; they are omitted. No stated cut-off is given here; in the data, active means normalized growth mostly below about 0.91 (no sharp cut-off); inconclusive means no clear call, values can overlap the other calls; inactive means mostly above about 0.92. The list shows a part of the results.

Assay: chemical genetic growth profiling, strain panel (AID 1159580);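 further: tested at 20 µM; growth read once vehicle control cultures reached saturation at 30 °C; 1 = growth at the plate median or of vehicle wells; lower values mean less growth of the strain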
Details: S. cerevisiae deletion strains, growth OD

Measured: normalized growth

Cn1c(=O)c2[nH]cnc2n(C)c1=O
inactive: locus YAL013W, strain DEP1, hits give low values 0.996 | locus YAL021C, strain ccr4, hits give low values 1.03 | locus YAL026C, strain drs2, hits give low values 1.03 | locus YAL030W, strain snc1, hits give low values 1.02 | locus YAL040C, strain CLN3, hits give low values 0.999 | locus YBL061C, strain skt5, hits give low values 1.02 | locus YBR009C, strain hhf1, hits give low values 1 | locus YBR021W, strain FUR4, hits give low values 0.968 | locus YBR023C, strain chs3, hits give low values 1.04 | locus YBR171W, strain sec66, hits give low values 1.04 | locus YBR229C, strain ROT2, hits give low values 0.983 | locus YBR231C, strain swc5, hits give low values 1.02 | locus YBR279W, strain paf1, hits give low values 1.02 | locus YCL011C, strain gbp2, hits give low values 1.02 | locus YCL016C, strain dcc1, hits give low values 1.04 | locus YCL029C, strain bik1, hits give low values 0.966 | locus YCL061C, strain MRC1 (second series), hits give low values 1 | locus YCL069W, strain vba3, hits give low values 1 | locus YCR088W, strain abp1, hits give low values 1.02 | locus YDL005C, strain med2, hits give low values 1.02 | locus YDL035C, strain GPR1, hits give low values 0.996 | locus YDL040C, strain nat1, hits give low values 1.02 | locus YDL074C, strain BRE1, hits give low values 1.02 | locus YDL101C, strain DUN1, hits give low values 0.985 | locus YDL134C, strain PPH21, hits give low values 0.985 | locus YDL185W, strain tfp1, hits give low values 0.979 | locus YDL192W, strain arf1, hits give low values 0.964 | locus YDR001C, strain nth1, hits give low values 1.01 | locus YDR069C, strain doa4, hits give low values 1.02 | locus YDR101C, strain arx1, hits give low values 0.975 | locus YDR137W, strain rgp1, hits give low values 1.04 | locus YDR150W, strain NUM1, hits give low values 0.99 | locus YDR159W, strain sac3, hits give low values 0.982 | locus YDR162C, strain NBP2, hits give low values 1.01 | locus YDR195W, strain ref2 1.01 | locus YDR297W, strain sur2, hits give low values 1.03 | locus YDR318W, strain mcm21, hits give low values 0.976 | locus YDR334W, strain swr1, hits give low values 1.02 | locus YDR335W, strain msn5, hits give low values 1.04 | locus YDR388W, hits give low values 0.975 | locus YDR392W, strain spt3, hits give low values 1.05 | locus YDR502C, strain sam2, hits give low values 1 | locus YEL003W, strain gim4, hits give low values 0.997 | locus YEL037C, strain rad23, hits give low values 1.02 | locus YEL061C, strain CIN8 (second series), hits give low values 1.02 | locus YEL061C, strain CIN8, hits give low values 0.989 | locus YER002W, strain NOP16, hits give low values 0.993 | locus YER015W, strain faa2, hits give low values 1.02 | locus YER016W, strain bim1, hits give low values 1.02 | locus YER110C, hits give low values 0.978 | locus YER111C, strain swi4, hits give low values 1 | locus YER155C, strain BEM2 (second series), hits give low values 1.02 | locus YER155C, strain BEM2, hits give low values 0.992 | locus YER167W, strain BCK2, hits give low values 0.988 | locus YFR010W, strain ubp6, hits give low values 0.99 | locus YGL078C, strain dbp3, hits give low values 0.987 | locus YGL086W, strain mad1, hits give low values 0.989 | locus YGL167C, strain pmr1, hits give low values 1.02 | locus YGL173C, strain kem1, hits give low values 1.02 | locus YGL227W, strain vid30, hits give low values 1.01 | locus YGL240W, strain doc1, hits give low values 1.02 | locus YGL248W, strain PDE1, hits give low values 0.99 | locus YGL253W, strain hxk2, hits give low values 1.03 | locus YGR078C, strain PAC10, hits give low values 0.992 | locus YGR135W, strain pre9, hits give low values 0.976 | locus YGR229C, strain SMI1, hits give low values 1.03 | locus YGR252W, strain gcn5, hits give low values 1.05 | locus YHR013C, strain ard1, hits give low values 1.05 | locus YHR027C, strain rpn1, hits give low values 1.02 | locus YHR030C, strain SLT2, hits give low values 0.984 and 0.992 | locus YHR079C, strain IRE1 (second series), hits give low values 0.965 | locus YHR079C, strain IRE1, hits give low values 0.988 | locus YHR094C, strain hxt1, hits give low values 0.985 | locus YHR129C, strain ARP1, hits give low values 0.995 | locus YHR142W, strain chs7, hits give low values 1.05 | locus YHR200W, strain rpn10, hits give low values 0.979 | locus YIL066C, strain RNR3, hits give low values 0.989 | locus YIL073C, strain SPO22, hits give low values 0.94 | locus YIL125W, strain kgd1, hits give low values 0.983 | locus YIR030C, strain dcg1, hits give low values 0.97 | locus YJL092W, strain hpr5, hits give low values 1.01 | locus YJL095W, strain BCK1 (second series), hits give low values 1.03 | locus YJL095W, strain BCK1, hits give low values 1.01 and 0.99 | locus YJL115W, strain asf1, hits give low values 1.03 | locus YJL129C, strain trk1, hits give low values 1.04 | locus YJL134W, strain LCB3, hits give low values 0.989 | locus YJL154C, strain vps35, hits give low values 1.01 | locus YJL164C, strain tpk1, hits give low values 1.01 | locus YJL166W, strain qcr8, hits give low values 1.02 | locus YJL168C, strain set2, hits give low values 0.978 | locus YJL187C, strain SWE1 (second series), hits give low values 0.984 | locus YJL187C, strain SWE1, hits give low values 1 | locus YJR043C, strain POL32, hits give low values 0.997
